Reference: PubChem BioAssay
Activity calls are given as the source filed them.

Experiments:
[1] = system: Plasmodium falciparum Sir2 (PF13_0152, Sir2A); experiment: pfSir2 binders on small-molecule microarrays, primary screen, biochemical, small-molecule microarray, 635 nm fluorescence (AID 1098); conditions: small-molecule microarray binding, fluorescence 635 nm; higher = more signal;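 also: score merges spot fluorescence intensity with its signal-to-noise ratio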
[2] = small-molecule microarray binders of probe aDKK1, primary screen, biochemical, biotinylated probe, 635/667 nm fluorescence (AID 1099); conditions: higher = more signal;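 also: score merges 667nm spot fluorescence with signal to noise across triplicate slides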
[3] = small-molecule microarray binders of probe aCHRDL2, primary screen, biochemical, biotinylated probe, 635/667 nm fluorescence (AID 1100); conditions: higher = more signal
[4] = splicing luciferase reporter signal modulators, primary screen, spliceosome inhibition project, cell-based, HEK293, splice +/- reporter (AID 1101); conditions: luminescence, 24 h, higher = more signal, called active from +8 up or from −8 down;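 also: HEK293 cells carrying a splicing-competent luciferase reporter gene; test concentration not given here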
[5] = biological target: Fibroblast growth factor 10 (Homo sapiens) (UniProt O15520); experiment: FGF10 binders on small-molecule microarrays, primary screen, biochemical, small-molecule microarray, 635 nm fluorescence (AID 1102); conditions: FGF10 binding, fluorescence 635 nm, higher = more signal
Chain of Fibroblast growth factor 10 (Homo sapiens) (O15520 whole entry, looked up): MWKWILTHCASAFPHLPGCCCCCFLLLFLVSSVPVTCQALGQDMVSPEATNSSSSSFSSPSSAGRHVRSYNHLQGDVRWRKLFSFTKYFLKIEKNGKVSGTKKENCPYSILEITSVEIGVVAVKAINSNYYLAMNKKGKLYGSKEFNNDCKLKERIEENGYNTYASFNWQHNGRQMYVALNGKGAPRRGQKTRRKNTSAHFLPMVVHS

[6] = system: glycogen synthase kinase-3 (GSK3A per assay name; protocol says GSK3B); experiment: GSK3 binders on small-molecule microarrays, primary screen, biochemical, small-molecule microarray, 635 nm fluorescence, GSK3A (AID 1103); conditions: small-molecule microarray binding, fluorescence 635 nm; higher = more signal; also: the record names both GSK3A and GSK3B
[7] = biological target: Epidermal growth factor receptor (Homo sapiens) (UniProt P00533); experiment: EGFR binders on small-molecule microarrays, primary screen, biochemical, small-molecule microarray, 635 nm fluorescence (AID 1104); conditions: EGFR binding, higher = more signal;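 also: score merges 667 nm emission intensity with spot signal to noise over triplicate slides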
Chain of Epidermal growth factor receptor (Homo sapiens) (P00533 whole entry, looked up): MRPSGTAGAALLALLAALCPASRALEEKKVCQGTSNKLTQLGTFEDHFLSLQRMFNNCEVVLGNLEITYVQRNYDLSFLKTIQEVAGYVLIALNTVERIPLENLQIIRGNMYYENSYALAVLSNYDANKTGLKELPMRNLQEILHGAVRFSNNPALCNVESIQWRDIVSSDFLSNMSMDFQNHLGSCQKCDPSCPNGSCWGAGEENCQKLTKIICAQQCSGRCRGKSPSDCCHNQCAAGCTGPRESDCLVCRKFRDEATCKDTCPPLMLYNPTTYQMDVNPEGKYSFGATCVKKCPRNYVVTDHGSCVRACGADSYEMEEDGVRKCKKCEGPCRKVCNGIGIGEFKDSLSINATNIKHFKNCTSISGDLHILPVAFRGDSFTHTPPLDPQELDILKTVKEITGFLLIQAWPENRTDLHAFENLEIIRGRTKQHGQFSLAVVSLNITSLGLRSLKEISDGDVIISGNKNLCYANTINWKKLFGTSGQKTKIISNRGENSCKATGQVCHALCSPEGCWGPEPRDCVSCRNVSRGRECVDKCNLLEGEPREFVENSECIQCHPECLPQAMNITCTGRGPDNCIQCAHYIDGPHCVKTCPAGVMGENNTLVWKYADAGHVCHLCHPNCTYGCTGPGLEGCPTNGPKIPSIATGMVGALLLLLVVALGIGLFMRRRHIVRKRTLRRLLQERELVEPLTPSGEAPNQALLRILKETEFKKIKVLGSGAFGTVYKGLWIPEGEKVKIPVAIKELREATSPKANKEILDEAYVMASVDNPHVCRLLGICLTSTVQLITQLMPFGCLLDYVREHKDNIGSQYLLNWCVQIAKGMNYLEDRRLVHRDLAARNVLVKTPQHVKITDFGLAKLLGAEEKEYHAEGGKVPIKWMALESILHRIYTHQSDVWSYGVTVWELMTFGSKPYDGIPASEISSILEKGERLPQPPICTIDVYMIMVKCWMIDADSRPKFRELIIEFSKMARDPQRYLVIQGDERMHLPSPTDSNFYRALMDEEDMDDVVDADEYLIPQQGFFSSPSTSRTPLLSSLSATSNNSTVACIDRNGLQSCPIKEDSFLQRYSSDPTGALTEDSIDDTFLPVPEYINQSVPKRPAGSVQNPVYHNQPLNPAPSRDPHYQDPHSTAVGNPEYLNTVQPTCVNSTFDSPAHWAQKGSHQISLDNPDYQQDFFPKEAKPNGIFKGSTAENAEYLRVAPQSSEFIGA

[8] = biological target: Follistatin-related protein 3 (Homo sapiens) (UniProt O95633); experiment: FSTL3 binders on small-molecule microarrays, primary screen, biochemical, small-molecule microarray, 635 nm fluorescence (AID 1105); conditions: FSTL3 binding, higher = more signal;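 also: score merges emission near 667 nm and signal to noise per printed spot across three slides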
Chain of Follistatin-related protein 3 (Homo sapiens) (O95633 whole entry, looked up): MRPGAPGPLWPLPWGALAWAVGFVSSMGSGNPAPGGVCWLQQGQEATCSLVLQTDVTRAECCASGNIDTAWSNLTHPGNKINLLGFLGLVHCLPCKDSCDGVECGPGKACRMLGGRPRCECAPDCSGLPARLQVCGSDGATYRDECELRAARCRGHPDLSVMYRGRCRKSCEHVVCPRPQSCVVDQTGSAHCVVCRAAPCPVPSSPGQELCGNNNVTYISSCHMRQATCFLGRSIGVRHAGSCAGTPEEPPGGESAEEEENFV

[9] = biological target: Dickkopf-related protein 1 (Homo sapiens) (UniProt O94907); experiment: DKK1 binders on small-molecule microarrays, primary screen, biochemical, small-molecule microarray, 635 nm fluorescence scan (AID 1106); conditions: DKK1 binding, higher = more signal;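 also: score merges emission near 667 nm with signal to noise over three replicate slides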
Chain of Dickkopf-related protein 1 (Homo sapiens) (O94907 whole entry, looked up): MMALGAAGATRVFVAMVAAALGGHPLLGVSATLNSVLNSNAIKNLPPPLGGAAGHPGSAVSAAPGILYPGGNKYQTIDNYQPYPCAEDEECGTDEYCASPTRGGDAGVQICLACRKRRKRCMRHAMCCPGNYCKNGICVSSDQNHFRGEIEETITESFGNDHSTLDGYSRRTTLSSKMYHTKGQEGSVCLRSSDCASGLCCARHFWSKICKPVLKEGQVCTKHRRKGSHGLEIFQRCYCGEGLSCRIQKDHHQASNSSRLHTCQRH

[10] = system: Inhibin beta A chain (activin A); experiment: INHBA (activin A) binders on microarrays, primary screen, biochemical, small-molecule microarray, 635 nm fluorescence scan (AID 1107); conditions: small-molecule microarray binding, higher = more signal;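 also: mouse activin A protein probed at 4.33 µg/mL on printed slides; score merges bound-protein fluorescence near 667 nm with spot signal-to-noise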
[11] = system: Human papillomavirus type 1a protein E7 (residues 44-93); experiment: HPV1a E7 fragment binders on microarrays, primary screen, biochemical, small-molecule microarray, residues 44-93, 635 nm fluorescence (AID 1108); conditions: small-molecule microarray binding, fluorescence 635 nm; higher = more signal;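 also: E7 fragment applied at 1 µg/mL in TBST for 1 h at 4 C; score combines spot fluorescence with its signal to noise ratio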
[12] = modulators of HCV replicon luciferase signal, primary screen, HCV replication inhibitor project, Huh7 cells, luciferase reporter (AID 1109); conditions: 48 h, higher = more signal;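 also: huh7 hepatoma cells harbouring a luciferase neomycin HCV replicon reporter; luciferase luminescence as measure of HCV replicon replication; test concentration not given here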
[13] = biological target: Left-right determination factor 2 (Homo sapiens) (UniProt O00292); experiment: LEFTY2 binders on small-molecule microarrays, primary screen, biochemical, small-molecule microarray, 635 nm fluorescence scan (AID 1110); conditions: LEFTY2 binding, higher = more signal
Chain of Left-right determination factor 2 (Homo sapiens) (O00292 whole entry, looked up): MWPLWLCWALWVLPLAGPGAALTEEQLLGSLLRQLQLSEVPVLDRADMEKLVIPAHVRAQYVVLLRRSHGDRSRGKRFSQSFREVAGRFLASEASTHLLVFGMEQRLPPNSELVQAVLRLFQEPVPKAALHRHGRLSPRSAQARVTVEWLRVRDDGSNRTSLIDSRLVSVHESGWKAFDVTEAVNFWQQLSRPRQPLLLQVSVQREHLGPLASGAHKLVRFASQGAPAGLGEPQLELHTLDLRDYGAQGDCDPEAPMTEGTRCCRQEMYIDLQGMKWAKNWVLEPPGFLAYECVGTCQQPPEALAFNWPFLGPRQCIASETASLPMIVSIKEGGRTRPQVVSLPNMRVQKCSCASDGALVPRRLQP

[14] = biological target: Calmodulin-1 (Homo sapiens) (UniProt P0DP23); experiment: CALM1 binders on microarrays, EGTA buffer, profiling panel, biochemical, small-molecule microarray, Cy5-labelled CALM1 (AID 1111); conditions: Cy5-CALM1 binding fluorescence, higher = more signal;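 also: labelled calmodulin applied in Tris saline Tween buffer holding calcium plus EGTA and DTT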
[15] = biological target: Calmodulin-1 (Homo sapiens) (UniProt P0DP23); experiment: calcium-bound CALM1 binders on microarrays, profiling panel, artefact control for SMM control-protein annotation, biochemical, small-molecule microarray, Cy5-labelled CALM1, plus calcium (AID 1112); conditions: Cy5-CALM1 binding fluorescence, higher = more signal;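 also: score merges spot fluorescence with signal to noise from triplicate slides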
[16] = small-molecule microarray binders of probe aWnt5a, primary screen, biochemical, biotinylated probe, 635/667 nm fluorescence (AID 1113); conditions: higher = more signal;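 also: score merges 667 nm fluorescence intensity with signal-to-noise per printed feature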
[17] = small-molecule microarray binders of probe aShh, primary screen, biochemical, biotinylated probe, 635/667 nm fluorescence (AID 1114); conditions: higher = more signal;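 also: probe is biotin-labelled aShh protein from a stem cell growth factor screen; measures binding of labelled protein to compounds printed on the slide; score merges feature fluorescence at 667 nm with signal-to-noise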
[18] = small-molecule microarray binders of probe aNog, primary screen, biochemical, biotinylated probe, 635/667 nm fluorescence (AID 1115); conditions: higher = more signal;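 also: probe is biotinylated aNog protein used at 0.15 µg/mL for 1 h at 4 C; z-score combines 667 nm fluorescence of each spot with its signal to noise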
[19] = biological target: Torsin-1A-interacting protein 1 (Homo sapiens) (UniProt Q5JTV8); experiment: LAP1 binders from COS7 cell lysate, primary screen, small-molecule microarray, 635/667 nm fluorescence (AID 1116); conditions: COS7-hLAP1 lysate binding, 635 nm fluorescence, higher = more signal
Chain of Torsin-1A-interacting protein 1 (Homo sapiens) (Q5JTV8 whole entry, looked up): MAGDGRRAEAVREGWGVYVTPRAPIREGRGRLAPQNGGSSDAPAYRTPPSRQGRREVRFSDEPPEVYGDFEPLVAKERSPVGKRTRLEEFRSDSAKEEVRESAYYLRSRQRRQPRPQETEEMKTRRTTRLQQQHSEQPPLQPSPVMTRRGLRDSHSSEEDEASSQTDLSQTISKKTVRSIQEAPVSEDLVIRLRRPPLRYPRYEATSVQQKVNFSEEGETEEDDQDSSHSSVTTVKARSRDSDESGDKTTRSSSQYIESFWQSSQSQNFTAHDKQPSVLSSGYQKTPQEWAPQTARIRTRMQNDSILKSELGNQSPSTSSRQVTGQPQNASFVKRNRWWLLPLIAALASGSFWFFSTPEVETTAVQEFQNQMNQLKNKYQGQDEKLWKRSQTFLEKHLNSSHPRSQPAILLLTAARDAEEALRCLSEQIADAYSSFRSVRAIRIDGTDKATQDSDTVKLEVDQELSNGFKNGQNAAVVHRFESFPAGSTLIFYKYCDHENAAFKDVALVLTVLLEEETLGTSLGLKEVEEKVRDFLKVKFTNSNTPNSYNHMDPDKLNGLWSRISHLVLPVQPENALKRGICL

[20] = biological target: Alpha-bungarotoxin (Bungarus multicinctus) (UniProt P60615); experiment: alpha-bungarotoxin binders on microarray, profiling panel, artefact control for SMM control protein annotation, biochemical, small-molecule microarray, Alexa647 label, 635/667 nm fluorescence (AID 1117); conditions: alpha-BTX-A647 binding fluorescence, higher = more signal
Chain of Alpha-bungarotoxin (Bungarus multicinctus) (P60615 whole entry, looked up): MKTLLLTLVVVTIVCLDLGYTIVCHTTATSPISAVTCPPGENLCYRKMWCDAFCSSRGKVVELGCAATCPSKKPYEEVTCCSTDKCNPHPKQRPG

SMILES | composite z-score [1] | composite z-score [2] | composite z-score [3] | z-score [4] | composite z-score [5] | composite z-score [6] | composite z-score [7] | composite z-score [8] | composite z-score [9] | composite z-score [10] | composite z-score [11] | z-score [12] | composite z-score [13] | composite z-score [14] | composite z-score [15] | composite z-score [16] | composite z-score [17] | composite z-score [18] | composite z-score [19] | composite z-score [20]
CN(C)CCCC[C@@H]1NC(=O)[C@H]2C[C@@H](C(=O)NCCCCCCNC(=O)CS)[C@@H](c3cccc(OCCO)c3)N2C1=O | 0.872 | 0.094 | 0.366 | 0.624 (inactive) | 0.124 | 0.846 | -0.166 | -0.606 | 0.156 | -0.364 | 0.521 | 0.0145 | -0.17 | -0.0373 | -0.323 | -0.113 | -0.0709 | -0.429 | 0.358 | 0.539
C=C(COC)C(=O)CC[C@@H](OC(=O)c1ccccc1-c1ccccc1C(=O)O)c1ccccc1OCCO | 0.664 | -0.0934 | 0.0182 | -0.14 (inactive) | 1.65 | 0.293 | -0.0099 | 0.474 | 0.902 | 1.34 | 0.933 | -1.91 | 0.585 | -0.537 | -1.2 | -0.232 | -0.17 | 0.153 | 3.7 | -0.217
CCCCCN1CC=CC23O[C@@H]4/C=C\CCCOC(=O)C4[C@H]2C(=O)N(CCO)[C@@H]3C1=O (stereo not given in full) | 1.14 | -0.132 | 0.107 | -1.83 (inactive) | -0.412 | 0.45 | -0.356 | -0.338 | -0.0986 | 1.14 | 1.45 | 0.548 | -0.155 | -0.173 | 0.463 | -0.13 | -0.0709 | -0.191 | 0.162 | 0.227
COCCOC(=O)N1C(=O)[C@@]2(c3cc(C#CCC(C(=O)OC)C(=O)OC)ccc31)[C@H](c1ccc(O)cc1)N1[C@H](c3ccccc3)[C@H](c3ccccc3)OC(=O)[C@H]1[C@@H]2C(=O)N1CCc2cc(OC)c(OC)cc2C1 | 1.21 | -0.149 | 0.131 | 0.0333 (inactive) | 1.09 | 1.08 | 0.294 | 0.728 | 0.384 | 0.0348 | 0.438 | -0.284 | 1.04 | 0.505 | 0.781 | 0.0215 | 0.0898 | -0.366 | 1.54 | 1.36
O=C1N(Cc2ccccc2)c2ccccc2C[C@@]12N=C(c1ccc(OCCCO)cc1)O[C@H]2c1ccccc1 | -0.0351 | 0.184 | 0.923 | -0.521 (inactive) | 0.457 | 0.977 | 0.282 | 0.319 | -0.648 | 0.295 | 1.34 | -3.11 | -0.297 | 0.333 | -0.458 | -0.103 | 0.0948 | 0.576 | 0.176 | 0.849
COC(=O)Cn1c(C(=O)N(C)C)cc2c1C[C@H]1CN(C(=O)c3ccccc3)[C@@](Cc3ccccc3)(C(=O)OC)[C@@H]21 | 0.272 | 0.605 | 0.686 | -0.332 (inactive) | -0.482 | -1.25 | 0.183 | -0.326 | -0.578 | 0.865 | -1.8 | -0.0967 | 0.103 | 0.371 | -0.198 | 0.0077 | 0.253 | -0.354 | -0.878 | 0.195
[N-]=[N+]=Nc1ccccc1C[C@@]1(C(=O)NCC(O)CO)N=C(c2ccc(OCCCO)cc2)O[C@@H]1c1ccccc1N=[N+]=[N-] (stereo not given in full) | 1.05 | 0.106 | 1.09 | 8.25 (active) | 0.233 | 0.446 | -0.283 | 0.855 | -0.67 | 1.33 | 0.796 | -3.13 | -0.458 | 2.15 | 0.176 | 0.0586 | 0.348 | -0.596 | 1.64 | 0.427
CC(=O)NCCCC[C@@H]1NC(=O)[C@H]2C[C@@H](C(=O)NCCCCCN)[C@@H](c3ccc(O)cc3)N2C1=O | 0.863 | 0.316 | 0.17 | 0.0809 (inactive) | 0.544 | 1.29 | 0.511 | 0.777 | 1.02 | 0.792 | 1.36 | 0.199 | 0.777 | 0.536 | 0.973 | -0.1 | -0.0211 | -0.221 | 0.852 | 0.988
CCOC(=O)C[C@H]1[C@H](OC(=O)c2ccccc2-c2ccccc2)[C@@H](NC(=O)CC(C)C)c2cc(OCCCO)ccc2N1C(=O)c1ccccc1 | 0.461 | -0.28 | -0.56 | -0.739 (inactive) | 0.625 | 0.211 | 0.405 | 1.26 | 0.523 | -0.105 | 0.0819 | -0.783 | 0.466 | -0.0923 | -0.497 | -0.124 | -0.289 | -0.189 | 0.222 | 0.23
COc1cc(Cc2cc3c(c(-c4ccccc4)n2)[Si](C(C)C)(C(C)C)OC3)cc(OC)c1OC | -0.201 | -0.113 | 0.105 | -0.877 (inactive) | 0.607 | -0.0611 | 0.1 | 0.0088 | 0.17 | 1.23 | -1.82 | 0.385 | 0.363 | -0.651 | -0.0062 | -0.175 | 0.915 | -0.359 | -0.181 | 1.34
Cc1ccc(S[C@]2(C(=O)NCCN3CCOCC3)CC(=O)N(C(C)C)[C@@H]2c2ccc(CO)cc2I)cc1 | 1.89 | 0.713 | 1.24 | -1.48 (inactive) | -0.477 | -0.465 | -1.19 | -0.55 | -0.908 | 0.968 | 0.89 | -2.32 | -0.532 | -1.17 | -0.693 | -0.154 | -0.138 | -0.119 | 0.974 | -1.08
